Values joined by “and” are separate entries in the source; they are usually repeats but may differ in a detail not shown here. Identical values can stand only once. Screen size: about 5,500 compounds; about 2,000 (36%) were called active. Inconclusive results (about 18%) are left out. Cut-off read from the data, not from the text of the source: active = normalized growth mostly below about 0.91 (no sharp cut-off); inconclusive = no clear call, values can overlap the other calls; inactive = mostly above about 0.92. This is one part of the list.
Experiment: chemical genetic growth profiling, strain panel (AID 1159580);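 note: tested at 20 µM; growth read once vehicle control cultures reached saturation at 30 °C; 1 = growth at the plate median or of vehicle wells; lower values mean less growth of the strain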
Conditions: S. cerevisiae deletion strains, growth OD

Measured: normalized growth

CCN(CC)CCOC(=O)C(Cc1cccc2ccccc12)CC1CCCO1 (stereo not given)
inactive: locus YAL013W, strain DEP1, stronger effect = lower value 1.03 | locus YAL021C, strain ccr4, stronger effect = lower value 1 | locus YAL026C, strain drs2, stronger effect = lower value 1.01 | locus YAL030W, strain snc1, stronger effect = lower value 0.998 | locus YBL061C, strain skt5, stronger effect = lower value 1.01 | locus YBR009C, strain hhf1, stronger effect = lower value 1.01 | locus YBR021W, strain FUR4, stronger effect = lower value 1.02 | locus YBR023C, strain chs3, stronger effect = lower value 1.01 | locus YBR171W, strain sec66, stronger effect = lower value 1.02 | locus YBR229C, strain ROT2, stronger effect = lower value 1 | locus YBR231C, strain swc5, stronger effect = lower value 0.995 | locus YBR279W, strain paf1, stronger effect = lower value 1.01 | locus YCL011C, strain gbp2, stronger effect = lower value 1.01 | locus YCL016C, strain dcc1, stronger effect = lower value 1.01 | locus YCL029C, strain bik1, stronger effect = lower value 1.01 | locus YCL061C, strain MRC1, stronger effect = lower value 1.01 | locus YCL069W, strain vba3, stronger effect = lower value 1.01 | locus YCR088W, strain abp1, stronger effect = lower value 1 | locus YDL005C, strain med2, stronger effect = lower value 1.01 | locus YDL035C, strain GPR1, stronger effect = lower value 1.02 | locus YDL040C, strain nat1, stronger effect = lower value 1.01 | locus YDL074C, strain BRE1, stronger effect = lower value 1.02 | locus YDL101C, strain DUN1, stronger effect = lower value 1 | locus YDL134C, strain PPH21, stronger effect = lower value 1.01 | locus YDL185W, strain tfp1, stronger effect = lower value 1.01 | locus YDL192W, strain arf1, stronger effect = lower value 1.01 | locus YDR001C, strain nth1, stronger effect = lower value 1.01 | locus YDR069C, strain doa4, stronger effect = lower value 1.02 | locus YDR101C, strain arx1, stronger effect = lower value 1.02 | locus YDR137W, strain rgp1, stronger effect = lower value 1.07 | locus YDR159W, strain sac3, stronger effect = lower value 1.02 | locus YDR162C, strain NBP2, stronger effect = lower value 1.02 | locus YDR195W, strain ref2 0.996 | locus YDR297W, strain sur2, stronger effect = lower value 1.01 | locus YDR318W, strain mcm21, stronger effect = lower value 1 | locus YDR334W, strain swr1, stronger effect = lower value 1.01 | locus YDR335W, strain msn5, stronger effect = lower value 1.01 | locus YDR388W, stronger effect = lower value 1.01 | locus YDR392W, strain spt3, stronger effect = lower value 1.01 | locus YDR502C, strain sam2, stronger effect = lower value 1.01 | locus YEL003W, strain gim4, stronger effect = lower value 1.01 | locus YEL037C, strain rad23, stronger effect = lower value 1.01 | locus YEL061C, strain CIN8 (second series), stronger effect = lower value 1.01 | locus YEL061C, strain CIN8, stronger effect = lower value 1.01 | locus YER015W, strain faa2, stronger effect = lower value 1.01 | locus YER016W, strain bim1, stronger effect = lower value 1.01 | locus YER110C, stronger effect = lower value 0.99 | locus YER111C, strain swi4, stronger effect = lower value 1.01 | locus YER155C, strain BEM2 (second series), stronger effect = lower value 1.01 | locus YER155C, strain BEM2, stronger effect = lower value 1 | locus YER167W, strain BCK2, stronger effect = lower value 1.01 | locus YFR010W, strain ubp6, stronger effect = lower value 1.02 | locus YGL078C, strain dbp3, stronger effect = lower value 1.02 | locus YGL086W, strain mad1, stronger effect = lower value 1.01 | locus YGL167C, strain pmr1, stronger effect = lower value 1.01 | locus YGL173C, strain kem1, stronger effect = lower value 1.01 | locus YGL227W, strain vid30, stronger effect = lower value 1 | locus YGL240W, strain doc1, stronger effect = lower value 1.01 | locus YGL248W, strain PDE1, stronger effect = lower value 1.01 | locus YGL253W, strain hxk2, stronger effect = lower value 1.01 | locus YGR078C, strain PAC10, stronger effect = lower value 1.03 | locus YGR135W, strain pre9, stronger effect = lower value 0.998 | locus YGR252W, strain gcn5, stronger effect = lower value 1.02 | locus YHR013C, strain ard1, stronger effect = lower value 1.01 | locus YHR027C, strain rpn1, stronger effect = lower value 1.01 | locus YHR030C, strain SLT2, stronger effect = lower value 1.01 and 0.997 | locus YHR079C, strain IRE1 (second series), stronger effect = lower value 1 | locus YHR079C, strain IRE1, stronger effect = lower value 0.985 | locus YHR094C, strain hxt1, stronger effect = lower value 0.997 | locus YHR129C, strain ARP1, stronger effect = lower value 1.01 | locus YHR142W, strain chs7, stronger effect = lower value 1.02 | locus YHR200W, strain rpn10, stronger effect = lower value 1.01 | locus YIL066C, strain RNR3, stronger effect = lower value 1.03 | locus YIL073C, strain SPO22, stronger effect = lower value 1.08 | locus YIL125W, strain kgd1, stronger effect = lower value 1 | locus YIR030C, strain dcg1, stronger effect = lower value 1.01 | locus YJL092W, strain hpr5, stronger effect = lower value 1.01 | locus YJL095W, strain BCK1 (second series), stronger effect = lower value 1 | locus YJL095W, strain BCK1, stronger effect = lower value 1.03 and 0.993 | locus YJL115W, strain asf1, stronger effect = lower value 1 | locus YJL129C, strain trk1, stronger effect = lower value 0.998 | locus YJL134W, strain LCB3, stronger effect = lower value 1 | locus YJL154C, strain vps35, stronger effect = lower value 1.01 | locus YJL164C, strain tpk1, stronger effect = lower value 1.01 | locus YJL166W, strain qcr8, stronger effect = lower value 1 | locus YJL168C, strain set2, stronger effect = lower value 0.998 | locus YJL187C, strain SWE1 (second series), stronger effect = lower value 1.02 | locus YJL187C, strain SWE1, stronger effect = lower value 1.01 | locus YJR043C, strain POL32, stronger effect = lower value 1.02 | locus YJR066W, strain TOR1, stronger effect = lower value 0.95 | locus YKL009W, strain mrt4, stronger effect = lower value 0.989 | locus YKL068W, stronger effect = lower value 1 | locus YKL085W, strain MDH1 (second series), stronger effect = lower value 1 | locus YKL085W, strain MDH1, stronger effect = lower value 1 | locus YKL160W, strain elf1, stronger effect = lower value 1 | locus YKR001C, strain vps1, stronger effect = lower value 1.01 | locus YKR026C, strain gcn3, stronger effect = lower value 1.01 | locus YKR091W, strain srl3, stronger effect = lower value 1 | locus YLL001W, strain dnm1, stronger effect = lower value 0.999 | locus YLL026W, stronger effect = lower value 1 | locus YLL041C, strain sdh2, stronger effect = lower value 1.01 | locus YLR027C, strain aat2, stronger effect = lower value 1.01 | locus YLR039C, strain RIC1, stronger effect = lower value 1.11 | locus YLR058C, strain SHM2, stronger effect = lower value 1.01 | locus YLR102C, strain apc9, stronger effect = lower value 0.992 | locus YLR113W, strain HOG1, stronger effect = lower value 0.986 | locus YLR221C, strain rsa3, stronger effect = lower value 1.01 | locus YLR258W, strain gsy2, stronger effect = lower value 1 | locus YLR262C, strain YPT6 (second series), stronger effect = lower value 1.03 | locus YLR262C, strain YPT6, stronger effect = lower value 1.06 | locus YLR268W, strain sec22, stronger effect = lower value 1.02 | locus YLR320W, strain mms22, stronger effect = lower value 1.03 | locus YLR330W, strain CHS5, stronger effect = lower value 1.01 | locus YLR342W, strain FKS1 (second series), stronger effect = lower value 1.02 | locus YLR342W, strain FKS1, stronger effect = lower value 1.01 | locus YLR357W, strain rsc2, stronger effect = lower value 0.998 | locus YLR370C, strain arc18, stronger effect = lower value 1.01 | locus YLR371W, strain rom2, stronger effect = lower value 1.01 | locus YLR384C, strain iki3, stronger effect = lower value 1.02 | locus YLR418C, strain cdc73, stronger effect = lower value 1.02 | locus YML016C, strain PPZ1, stronger effect = lower value 1 | locus YML032C, strain rad52, stronger effect = lower value 1.01 | locus YML120C, strain ndi1, stronger effect = lower value 1 | locus YML124C, strain tub3, stronger effect = lower value 1 | locus YMR058W, strain fet3, stronger effect = lower value 1.01 | locus YMR078C, strain ctf18, stronger effect = lower value 1.02 | locus YMR125W, strain sto1, stronger effect = lower value 1.01 | locus YMR129W, stronger effect = lower value 1.01 | locus YMR205C, strain PFK2, stronger effect = lower value 1.02 | locus YMR223W, strain ubp8, stronger effect = lower value 1.02 | locus YMR231W, strain pep5, stronger effect = lower value 1.02 | locus YMR307W, strain GAS1, stronger effect = lower value 0.965 | locus YNL067W, strain RPL9B, stronger effect = lower value 1.03 | locus YNL071W, strain lat1, stronger effect = lower value 1.01 | locus YNL153C, strain GIM3, stronger effect = lower value 1.03 | locus YNL183C, strain NPR1, stronger effect = lower value 0.939 | locus YNL209W, strain ssb2, stronger effect = lower value 1.02 | locus YNL233W, strain BNI4, stronger effect = lower value 1.03 | locus YNL248C, strain rpa49, stronger effect = lower value 1.01 | locus YNL250W, strain rad50, stronger effect = lower value 1.01 | locus YNL271C, strain bni1, stronger effect = lower value 0.998 | locus YNL298W, strain CLA4, stronger effect = lower value 0.998 | locus YNL307C, strain MCK1, stronger effect = lower value 1.02 | locus YNL322C, strain KRE1 (second series), stronger effect = lower value 0.996 | locus YNR049C, strain mso1, stronger effect = lower value 0.997 | locus YNR052C, strain pop2, stronger effect = lower value 0.993 | locus YOL006C, strain TOP1, stronger effect = lower value 1.14 | locus YOL012C, strain htz1 0.825 | locus YOL147C, strain pex11, stronger effect = lower value 1 | locus YOR001W, strain rrp6, stronger effect = lower value 1.01 | locus YOR061W, strain CKA2, stronger effect = lower value 1.01 | locus YOR069W, strain VPS5, stronger effect = lower value 1 | locus YOR070C, strain gyp1, stronger effect = lower value 1 | locus YOR080W, strain dia2, stronger effect = lower value 1 | locus YOR083W, strain WHI5, stronger effect = lower value 1.01 | locus YOR106W, strain vam3, stronger effect = lower value 0.998 | locus YOR136W, strain idh2, stronger effect = lower value 1.01 | locus YOR144C, strain elg1, stronger effect = lower value 1 | locus YOR184W, strain ser1, stronger effect = lower value 1.01 | locus YOR231W, strain MKK1, stronger effect = lower value 0.978 | locus YOR265W, strain rbl2, stronger effect = lower value 1 | locus YOR270C, strain vph1, stronger effect = lower value 1.03 | locus YOR290C, strain snf2, stronger effect = lower value 1 | locus YOR316C, strain cot1, stronger effect = lower value 1.01 | locus YPL051W, strain arl3, stronger effect = lower value 1 | locus YPL055C, strain LGE1, stronger effect = lower value 1.02 | locus YPL078C, strain atp4, stronger effect = lower value 1.01 | locus YPL106C, strain sse1, stronger effect = lower value 1.01 | locus YPL240C, strain hsp82, stronger effect = lower value 1 | locus YPL256C, strain CLN2, stronger effect = lower value 0.964 | locus YPR119W, strain clb2, stronger effect = lower value 0.996 | locus YPR141C, strain kar3, stronger effect = lower value 1.01 | locus YPR163C, strain tif3, stronger effect = lower value 1.01 | locus YPR167C, strain met16, stronger effect = lower value 1 | strain wtn01, stronger effect = lower value 1
